Compounds without any hit were thinned out: in the full panel of roughly 79,000, 15% have a hit. A number with no mark means an inactive call. The source made the active and inactive calls. No stated cut-off is given here; in the data, active means growth inhibition above about 70%; inactive means the rest.
Columns and labels:
[1] = NCI Yeast Anticancer Drug Screen. Data for the rad50 strain (AID 155);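 further: 0% = growth of vehicle-only cultures of the same strain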; settings: S. cerevisiae rad50 strain growth inhibition; at 50.0 µM; hits give high values
Procedure, shortened: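 DNA repair mutant yeast, compound exposure, growth read-out; inhibition is taken relative to vehicle.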

[2] = NCI Yeast Anticancer Drug Screen. Data for the mec2-1 strain (AID 157); settings: S. cerevisiae mec2-1 strain, at 50.0 µM, hits give high values
Procedure, shortened: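 mec2-1 yeast strain, carrying an alteration in DNA damage repair or cell cycle control, was exposed to compounds; growth inhibition was measured relative to vehicle-treated controls.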

[3] = NCI Yeast Anticancer Drug Screen. Data for the sgs1 mgt1 strain (AID 161);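 further: 0% = growth of cultures given vehicle only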; settings: S. cerevisiae sgs1 mgt1 strain, at 50.0 µM, hits give high values
Procedure, shortened: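 Yeast cells carrying a defined DNA-repair defect were exposed to test compounds. Growth inhibition was measured relative to vehicle-treated controls.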

[4] = NCI Yeast Anticancer Drug Screen. Data for the cln2 rad14 strain (AID 165);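 further: 0% = growth equal to vehicle treated cultures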; settings: S. cerevisiae cln2 rad14 strain, at 50.0 µM, hits give high values
Procedure, shortened: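 Yeast carrying cln2 and rad14 alterations (cell cycle control and DNA damage repair) were exposed to compounds. Growth inhibition was measured against vehicle-treated controls.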

[5] = NCI Yeast Anticancer Drug Screen. Data for the bub3 strain (AID 167); settings: S. cerevisiae bub3 mutant strain, at 50.0 µM, hits give high values
Procedure, shortened: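 In this screen, a yeast mutant lacking normal mitotic checkpoint function is challenged with compound. Relative growth versus vehicle gives the inhibition value.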

[6] = NCI Yeast Anticancer Drug Screen. Data for the mlh1 rad18 strain (AID 175); settings: S. cerevisiae mlh1 rad18 strain growth inhibition; at 50.0 µM; hits give high values
Procedure, shortened: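 Growth inhibition of the yeast strain was measured after compound exposure and expressed relative to vehicle-treated controls. The strain carries defined defects in DNA damage repair.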

| SMILES | growth inhibition [1] | growth inhibition [2] | growth inhibition [3] | growth inhibition [4] | growth inhibition [5] | growth inhibition [6] |
| --- | --- | --- | --- | --- | --- | --- |
| CN(C)S(=O)(=O)C(C(N)=O)c1ccccc1 (centres undefined) | -8.75% | 10.6% | 19.4% | -14.9% | 7.65% | 10.4% |
| c1ccc(-c2nnc(SCc3nc4ccccc4[nH]3)o2)cc1 | 5.65% | 9.75% | 29.8% | 36.3% | 20.4% | 52% |
| CC(=O)Nc1ncc2ccccc2c1-c1ccc(NC(=O)CCCl)cc1 | -0.65% | 19.4% | 19.8% | -1.3% | 3.6% | 12.8% |
| Cc1cc(N2CCCCC2)nc(N2CCCCC2)c1C#N | -4.2% | -20.2% | 27.7% | 14.6% | 35.9% | 13.8% |
| CC1(c2ccccc2)OC1(C)c1ccccc1 (centres undefined) | 5.7% | -5.6% | -7.65% | -17.1% | 21.1% | 28.8% |
| CCCNC(=O)N1C(=O)c2ccccc2S1(=O)=O | -26.8% | -7.2% | 7.85% | -26.1% | -14.1% | -22.6% |
| O=C(O)CN(CCCCN(CC(=O)O)CC(=O)O)CC(=O)O | -6.8% | -15.8% | 9.3% | -66.5% | 16.4% | -21.2% |
| N#CCN1CCOCC1 | 31.5% | -1.55% | 4.45% | 15.2% | 10.2% | 27.1% |
| c1cc(C2CCCCC2)ccc1C1CCCCC1 | -7.4% | -19.1% | -20.6% | -58.1% | -16.1% | -3.9% |
| c1ccc2c(c1)CCC(C1=NC3CCCCC3N1)=N2 (centres undefined) | -1.25% | 3.7% | 1.1% | -47.3% | 6.3% | 1.85% |
| Cn1c(=O)oc2cc(C(=O)CN3CCN(Cc4ccc5c(c4)OCO5)CC3)c(Cl)cc21 | 29.5% | 26.4% | 61.8% | 26.1% | 53.4% | 23.1% |
| CC1=C(O)C(=O)C2C(=O)C1C1Cc3ccccc3C21 (centres undefined) | -21.1% | -2.05% | -24.6% | -3.2% | -2.1% | -17.6% |
| O=S1Nc2ccccc2[C@H]2[C@@H]1[C@H]1O[C@@H]2c2ccccc21 (some centres undefined) | -3.6% | -5.65% | -23.6% | -27.6% | -6.6% | -0.85% |
| CN(C)c1nc(=NCc2cccs2)ss1 | 71.2% (active) | 46.3% | 77.5% (active) | 45.2% | 60.5% | 65.7% |
| Cc1ccc2ccccc2[n+]1CC(=O)c1ccc([N+](=O)[O-])cc1 | -16.8% | -30.8% | -9.3% | 9.95% | -11.2% | -12.4% |
| C=CCCC1CC(OCC)OC(CCC=C)O1 (centres undefined) | 16.9% | 1.15% | 1.25% | -24.8% | -6.3% | 13.8% |
| C[C@H]1CCC2C(OC(=O)[C@@H]2CN(C)C)[C@]2(C)C(=O)C=CC12O (some centres undefined) | -24.5% | -31.4% | -10.3% | 17.4% | -6.95% | -36% |
| CCC(=O)Oc1ccc([N+](=O)[O-])cc1[N+](=O)[O-] | 38.6% | 30.6% | 49.3% | 26.6% | -0.5% | 21.6% |
| O=NN(CCCl)C(=O)N[C@H]1CCC[C@@H](O)C1 | 5.85% | -3.35% | -6.2% | -42.9% | -15.2% | 6% |
| NC(=N\C1=NCCN1)/C(N)=N/C1=NCCN1 | -13.4% | 5.35% | -1.35% | -29.5% | -2.3% | -13.2% |

| SMILES | growth inhibition [1] | growth inhibition [2] | growth inhibition [3] | growth inhibition [4] | growth inhibition [5] | growth inhibition [6] |
| --- | --- | --- | --- | --- | --- | --- |
| CC1CCCN(C(=O)Nc2ccc([N+](=O)[O-])cc2)C1 (centres undefined) | 41.1% | 31.3% | 61.9% | 25.8% | 59.4% | 43.8% |
| Cn1c(=O)c2[nH]c(/N=N/N3CCN(CCO)CC3)nc2n(C)c1=O | 20.1% | -14.8% | 6.95% | -34% | -45.6% | 9.35% |
| COc1cc(Nc2cc(Cl)cc(Cl)c2)nc(N)n1 | 76.4% (active) | 81% (active) | 6.5% | 7.9% | 9.35% | 89.6% (active) |
| O=C(O)C1Cc2nc[nH]c2CN1CO (centres undefined) | 6.1% | -8.8% | -19.8% | 3.95% | 23.7% | 8% |
| C(=C\c1cc(-c2cc(/C=C/c3ccccc3)[nH]n2)n[nH]1)/c1ccccc1 | 6.15% | 9.1% | -14.3% | 13.2% | -8% | 44.4% |
| O=C1NC(=O)C2CCC12 (centres undefined) | 1.95% | -4.2% | 1.45% | -20.7% | 8.95% | 18.2% |
| N/N=C(/CC(O)(C(F)(F)F)C(F)(F)F)c1ccccc1 | -10.8% | -24.9% | -13.9% | -3.7% | 3% | 2.65% |
| C=CCC12CC(COc3ccccc3C(N)=O)OC1=Nc1ccccc1NC2=O (centres undefined) | 0.55% | 0.25% | -27.6% | -1.8% | 0.8% | -5.05% |
| OCCNc1ncnc2ccccc12 | -16.6% | -1.7% | 4.35% | -4.7% | 6.15% | -18.9% |
| CC1c2ccccc2Cn2cc3c(c21)C(=O)c1cccc(OP(=O)(O)OCc2ccccc2)c1C3=O (centres undefined) | 2.2% | 12.6% | 13.1% | 3.45% | 5.1% | 11.9% |
| CC1(C)COC2(CC(C)(C)OC2(C)C)OC1 | -1.45% | 0.8% | -6% | -40.8% | -7.25% | 14.8% |
| CCNC(=O)[B-][N+](C)(C)C | 6.75% | 0.05% | 3.75% | 35.4% | -12.4% | 4.5% |
| Cc1ccc(S(=O)C(C)C(Cl)c2ccccc2)cc1 (centres undefined) | -3.6% | 0.2% | 5.6% | 16.9% | 11.7% | 6.9% |
| C/C=C/c1ccc(OCC)c(OC)c1 | 24.4% | 6.25% | 12.3% | -8.8% | -17.2% | 16.3% |
| C[N+](C)(C)CCCc1ccc2oc3ccccc3c2c1 | 21.8% | 8.65% | 7.35% | 6.15% | 0.7% | 7.95% |
| CC(C)N1CCC(OC(=O)Nc2ccccc2)C1 (centres undefined) | 3.85% | 5.6% | -7.75% | -27.1% | -14.5% | 8.35% |
| CCOC(=O)C1=C(C)N(c2ccccc2)C2=C(C(=O)N(c3ccccc3)C2c2ccccc2)C1c1ccccc1 (centres undefined) | 9.9% | -13.8% | 9.25% | 15% | -21.7% | 7.2% |
| CC(=O)NC1C(O)CC(OCCCSCCN)(C(=O)O)OC1C(O)C(O)CO (centres undefined) | -6.25% | -22.6% | -23.1% | 11.3% | -16.8% | -26.5% |
| Cc1c(Cl)cccc1NC(=O)C(=O)C1C(=O)CC(C)(C)CC1=O | 10.6% | 6.8% | -1.2% | 7.85% | 15.2% | 18.8% |

— PubChem BioAssay (NCI)
